From PubChem BioAssay
Sampled rows, rich in hits. Any-hit rate of the full collection: about 10%.
JMJD2A Tudor: inhibitors of human JMJD2A Tudor domain | O75164 | AlphaScreen JMJD2A-Tudor / H3K4me3 peptide binding | Potency, µM (series often up to 114 µM), usual class: inhibitors | 390,000 compounds, 4.4% hits | AID 504339; further: nearly all actives have a fitted effect of over 50% in size
G9a block: G9a (human) methyltransferase inhibition; Potency, µM (series often up to 102 µM), usual class: inhibitors; AID 504332; 350,000 compounds, 8.8% hits; Q96KQ7; G9a H3K9 monomethylation, AlphaScreen, 2 h; further: nearly all actives have a fitted effect of over 75% in size
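Methyltransferase reactions run at room temperature for 2 h (20 nM enzyme, 500 nM biotin-H3K9 peptide, 20 uM SAM) after a 15 min compound preincubation; product detected by AlphaScreen beads and anti-H3K9me1 antibody.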
BAZ2B inh: blocks human BAZ2B; AlphaScreen BAZ2B-H3K14Ac peptide displacement; Q9UIF8; 360,000 compounds, 4.4% hits; Potency, µM (series often up to 114 µM), hits mostly inhibitors; further: nearly all actives have a fitted effect of over 60% in size
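Complex of BAZ2B and biotin-H3K14Ac (50 nM apiece) forms over 30 min at RT, then faces library compounds up to 110 uM for another 30 min; AlphaScreen beads added, 20 min dark incubation, luminescence read.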
HP1b chromo inh: HP1-beta chromodomain-methylated histone interaction inhibition. 390,000 compounds, 0.56% hits. P83916. AlphaScreen HP1-beta / biotin-H3K9me3 peptide binding. Potency, µM (doses to about 114 µM), actives largely listed as inhibitors; further: nearly all actives have a fitted effect of over 70% in size
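HP1-beta protein (50 nM final) preincubated 30 min at room temperature with biotinylated H3(1-18)K9me3 peptide (50 nM) in PBS pH 7.4, 0.01% Tween-20, then compound added for 30 min. AlphaScreen streptavidin donor/nickel chelate acceptor beads (10 ug/mL final), 30 min dark, luminescence read.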
Six1-Eya2 blk: Six1/Eya2 interaction inhibition | Q15475+O00167 | AlphaScreen GST-Six1/His-Eya2 binding, biochemical; stronger effect = lower value | activity change, % (concentration not given with the values) | 360,000 compounds, 0.56% hits; in the data active means activity change below about -65%; inconclusive means mostly about -30% to -63%
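AlphaScreen luminescence read after one hour at 37 °C in darkness. Pin-transferred compounds met GST-Six1 and His-Eya2 protein (5X stock 250 nM/500 nM) plus glutathione donor and Ni-chelate acceptor beads (5X, 50 ug/mL).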
CtBP-E1A inh: blocks the CtBP interaction with E1A | AID 651724 | AlphaScreen GST-E1A/His-CtBP binding, 1536-well; stronger effect = lower value | activity change, % (test concentration not listed) | 340,000 compounds, 0.49% hits; in the data active means activity change below about -65%; inconclusive means mostly about -30% to -63%
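AlphaScreen with 125 nM GST-E1A and 125 nM His-CtBP (5X stocks) in Tris pH 8.0, 300 mM NaCl, BSA, Tween 20, TCEP. Compounds preincubated 2 h at 37 deg C, then glutathione donor/nickel acceptor beads added for 1 h at 37 deg C in dark.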
Numbers stand for hits; n = inactive; u = inconclusive; x = no result shown; ! = a repeat was not active; [ ] = remark or other dose. Unless noted, the call rests on the fitted dose curve; in most records, active means well fitted inhibition curve with a large enough effect; inconclusive means small, poorly fitted or top-dose-only effect; inactive means no such curve, though single readings can be large or run the other way.

SMILES	JMJD2A Tudor	G9a block	BAZ2B inh	HP1b chromo inh	Six1-Eya2 blk	CtBP-E1A inh
O=C(N/N=C/c1cccc(Cl)c1Cl)Nc1ccccc1	n	n	n	n	n	n
CCN(CC)c1ccc(NC(=O)COc2ccc(-n3cnnn3)cc2)cc1	50.1µM	x	x	u	n	n
COc1ccc(C2/C=C\CN(C(=O)c3ccc(C)cc3)[C@H](Cc3ccccc3)C(=O)N2Cc2ccc(F)cc2)cc1 (some centres undefined)	n	n[12.7 µM]	n	n	n	n
O=[N+]([O-])c1ccccc1/C=C/C=N/n1c(-c2ccccc2F)n[nH]c1=S	44.7µM	1.78µM	u	u	n	n
COc1ccc(CCN(C)CC(=O)Nc2cc(C)nc3ccccc23)cc1OC	0.79µM	4.5µM	22µM	22µM	n	n
COCCN=C1NN=C(c2ccc(C)c([N+](=O)[O-])c2)CS1	u	10µM	n	n	n	n
Cc1cccc2nc(CSc3nnc(N)s3)cn12	n	32µM	n	n	n	n
O=C(O)c1ccccc1-c1noc(-c2ccccc2F)n1	x	n[12.7 µM]	n	x	x	x
COc1cc(/C=N/NC(=O)c2cc(C3CC3)[nH]n2)ccc1O	n	n	n	n	n	x
Cc1ccc(S(=O)(=O)c2nc(-c3ccccc3Cl)oc2NCCCN2CCOCC2)cc1	u	x	n	n	n	n
O=C(O)Cn1cnc2ccccc2c1=O	n	n	n	n	n	n
COc1ccccc1C=NN1CCCCCC1	45µM	x	x	u	n	n
CCOc1ncccc1C(=O)N1CCCSC1=Nc1ccc(C(C)=O)cc1	n	n	n	n	n	n
Cn1c(NCCOc2ccccc2Cl)nc2cc(-c3ccc(F)cc3)sc2c1=O	x	x	x	x	n	n
COc1cc(CNC(=O)Nc2nc(C(N)Cc3ccc(C(F)(F)F)cc3)cs2)cc(OC)c1OC (centres undefined)	x	x	x	x	n	n
Cn1cnc(S(=O)(=O)Nc2cc(-c3ccc(Cl)cc3)nn2C)c1	n	50µM	n	n	n	n
CCCOc1ccc(C(O)(CCC)CCN2CCCCC2)cc1 (centres undefined)	n	n	n	n	n	n
COCCN(CCOC)c1ncc(Cl)c(C(=O)c2c(C)cc3ccccn23)n1	n	40µM	n	n	n	n
COC(=O)C(C)Sc1n[nH]c(=S)s1 (centres undefined)	39.8µM	6.31µM	u	u	n	n
COc1cc(NC(=O)CCc2nc3cccnc3n2Cc2cccs2)cc(OC)c1OC	n	n	u	n	x	x
CC1CCc2c(c3ccccc3n2C(=O)CCl)C1 (centres undefined)	u	n[0.501 µM]	79.4µM	n	n	n
CC(C)C[C@H](NC(=O)N1CCCCCC1)C(=O)O	n	n	n	n	n	n
C/C(=N\O)C(C)/[N+]([O-])=C/c1nc(C)c(C)n1O (centres undefined)	7.1µM	x	x	n	u	n
CCN(CC)S(=O)(=O)c1cccc(NC(=O)c2ccc(C#N)cc2)c1	n	20µM	n	n	n	n
O=S1(=O)C[C@H](N2CCOCC2)[C@@H](COCc2ccccc2)N1	x	x	x	x	n	n
SMILES	JMJD2A Tudor	G9a block	BAZ2B inh	HP1b chromo inh	Six1-Eya2 blk	CtBP-E1A inh
CCc1nc2ccc(C(=O)Nc3cccc(OCC(=O)N(C)C)c3)cn2c1N(C=O)Cc1ccc(OC)cc1	x	x	x	x	n	n
Cc1ccc(NC(=O)CN(C)C(=O)COc2cccc3cccnc23)cc1	u	u	50µM	n	u	u
CCc1nnc(N/N=C\c2ccc(OC(C)=O)c(OC)c2)n1N	n	u	u	n	n	u
Cc1ccc(N2C(=O)C3C4C=CC(CC4)C3C2=O)cc1[N+](=O)[O-] (centres undefined)	n	n[0.501 µM]	79µM	n	n	x
CCOC(=O)c1c(NC(=O)c2noc(C)c2[N+](=O)[O-])sc(C(C)=O)c1C	n	40µM	n	n	n	n
CC(=O)C1=C(O)C(=O)N(CO)C1c1ccccc1F (centres undefined)	u	56.2µM	u	n	n	n
CC(C)CC(NS(=O)(=O)OCC(Cl)(Cl)Cl)c1ccccc1 (centres undefined)	39.8µM	n	n	n	n	n
CN(C)c1ccc(CNC(=O)c2cccn2-c2nnc(N3CCCCC3)s2)cc1	u	n	40µM	n	x	x
CCOC(=O)C1=C(SCC)c2cc3c(n2C1=O)CCCC3	35.5µM	7.94µM	10µM	u	n	n
O=C/C(=C\Nc1ccc(Cl)cn1)c1nc2cc(Cl)ccc2o1	n	n	n	n	n	n
Cc1ccc(CNc2oc(-c3ccco3)nc2S(=O)(=O)c2ccccc2)cc1	n	11µM	n	n	n	n
Cc1cc2ccccn2c1C(=O)c1nc(NCc2ccco2)ncc1Cl	u	u	u	n	n	n
Oc1ccc(N2CCN(C(c3ccccn3)c3nnnn3C3CCCC3)CC2)cc1 (centres undefined)	25µM	1.8µM	n	u	n	n
CCOC(=O)C1(Cc2cccc(OC)c2)CCCN(Cc2nccn2CC)C1 (centres undefined)	n	n	n	n	n	n
Cc1ccc(C(=O)N2CCN(C3c4cccc5cccc(c45)C3NS(=O)(=O)c3ccccc3)CC2)cc1 (centres undefined)	n	u	n	n	n	n
CCCC[C@]12Cc3ccccc3[C@H](O1)C1=C(O2)C(=O)c2ccccc2C1=O	x	n[2.33 µM]	n[22.9 µM]	x	x	x
CCC(C)C(NC(=O)C1CCC(C)CC1)C(=O)NCCc1ccc(S(N)(=O)=O)cc1 (centres undefined)	n	n	n	n	n	x
O=C(Nc1ccccc1Cl)c1c(F)c(F)c(F)c(F)c1F	n	x	x	n	n	n
CCN(Cc1ccccc1)C(=O)Cn1cnc2c1c(=O)n(C)c(=O)n2C	n	n	n	n	n	n
COc1cc(/C=N/N=C(/C(=O)c2ccccc2)c2ccccc2)cc(OC)c1O	44.7µM	u	u	u	n	n
Cn1c(=O)[nH]c(=O)c2c1nc(N1CCOCC1)n2CCCSc1ncccn1	n	n	n	n	n	n
COc1cccc(NC(=O)NC2CCN(CC(=O)Nc3ccccc3[N+](=O)[O-])CC2)c1	u	n	n	n	n	n
O=C(CCCCCn1c(=S)[nH]c2ccccc2c1=O)N1CCOCC1	n	35µM	n	n	n	n
COc1cc(OC)cc(C(=O)N2CCN(Cc3ccccc3[N+](=O)[O-])CC2)c1	n[11.4 µM]	7.9µM	20µM	u	n	x
COc1ccccc1CN1CCCC(C(=O)N2CCCCC2)C1 (centres undefined)	1.78µM	17.8µM	44.7µM	70.8µM	n	n
CCCc1c(C(=O)NNc2cccc(Cl)c2)cnn1-c1ccccc1	u	35.5µM	n	n	n	x
COCCNC(=O)NC(=O)COC(=O)c1ccc2[nH]c3c(c2c1)CCCC3	n	n	n	n	n	n
